According to PubChem BioAssay (Tox21):
Inconclusive results are not listed. A number with no mark means an inactive call. Active and inactive are the calls of the source. The call rests on the fitted dose curve; in most records, active means well fitted activation curve with a large enough effect in the repeat runs; inconclusive means weak or mixed curves, or effect the other way; inactive means no such curve, though single readings can be large or run the other way.

assay: qHTS assay to identify small molecule agonists of the estrogen related receptor signaling pathway with the pleiotropic PPARgamma coactivator (PGC) from Tox21 10K library (AID 1224842); details: PGC/ERR reporter cell line, luciferase ONE-Glo, 18 h; series mostly up to 92.4 µM; activation: at the top concentration; further: nearly all actives have a fitted effect of over 15% in size
Text: National Center for Advancing Translational Sciences [NCATS] NIH Chemical Genomics Center [NCGC] U.S. Environmental Protection Agency [EPA] National Institutes of Environmental Health Sciences [NIEHS] National Toxicology Program [NTP] Assay overview: Estrogen related receptors (ERRs), the first orphan nuclear receptors discovered, play an important role in the control of cellular energy metabolism. ERRs are required for high-energy production in response to the environmental challenges. The pleiotropic PPARgamma coactivator (PGC) is a major partner of ERR and a key regulator in energy homeostasis. Together they have been implicated in the etiology of metabolic disorders such as Type 2 diabetes and metabolic syndrome. ERR-alpha was also identified as an adverse marker for breast cancer progression; ERR-alpha-positive tumors have a poor prognosis. To screen and to identify environmental compounds that perturb the PGC/ERR signaling pathways could provide valuable information for potential therapeutic or preventive measures in the treatment of metabolic disease. For identifying PGC/ERR agonists, PGC/ERR cell line (provided by NTP) has been used to screen Tox21 10K library.
Assay Protocol Summary: The PGC/ERR cells were dispensed at 2,000 cells/5 ul/well in 1536-well white plates using a Multidrop dispenser. After the assay plates were incubated at a 37 C/5% CO2 incubator for 6 hours, 23 nL of compounds dissolved in DMSO, positive and negative controls or DMSO only was transferred to the assay plate by a pin tool. The plates were incubated at 37 C for 18 hours. 4 ul/well of One-Glo reagent was added into the assay plates using a Flying Reagent Dispenser. After 30-minute incubation at room temperature, the luminescence intensity in the plates was measured using a ViewLux plate reader.
On the % scale 0 is the no-effect control and ±100 the full control effect; potency means the concentration at half of the fitted maximal effect.

SMILES | activation | Potency
CC(C)CCCCCCc1ccc(OCCOCCO)cc1 | 1.64% | 
CCCCNc1ccc(C(=O)OCCN(CC)CC)cc1 | -0.694% [at 42.5 µM] | 
CC(C)(C)c1cccc(O)c1 | 4.39% | 
Cc1cccc(C)c1NC(=O)CN1CCCCCC1 | -2.63% [at 42.5 µM] | 
CCCCCCCOC(=O)CCC | 0.313% | 
CCOc1ccc(NC(N)=O)cc1 | 0.309% | 
CNCCC(Oc1ccccc1OC)c1ccccc1 (stereo not given) | -7.72% [at 42.5 µM] | 
FC(F)(F)c1ccccc1 | -0.0239% | 
C[C@@H]1CN(c2c(F)c(F)c3c(=O)c(C(=O)O)cn(C4CC4)c3c2F)C[C@H](C)N1 | 6.21% [at 19 µM] | 
O=C1CCCc2ccccc21 | -5.75% | 
CCc1nnc(NS(=O)(=O)c2ccc(N)cc2)s1 | -0.13% [at 42.5 µM] | 
COc1ccc(Nc2ccc(OC)cc2)cc1 |  | 27.8 µM (active)
CCCc1c2oc(C(=O)O)cc(=O)c2cc2c(=O)cc(C(=O)O)n(CC)c12 | 2.6% [at 42.5 µM] | 
CC(C)(C)c1ccc(OC(=O)c2ccccc2O)cc1 |  | 10.9 µM (active)
CCCCCCCCOC(=O)CCCCCCCCC(=O)OCCCCCCCC | -2.19% | 
CCOC(=O)c1ccccc1O | 1.47% [at 42.5 µM] | 
CC1=C2[C@H](/C=C(\C)C(=O)O)CC[C@@H](C)[C@H]2CC1 | 1.7% | 
O=C(O)CN(CCN(CC(=O)O)CC(=O)O)CCN(CC(=O)O)CC(=O)O | 0.186% [at 19 µM] | 
NCCC(O)(P(=O)(O)O)P(=O)(O)O | 2.51% [at 42.5 µM] | 
O=C1N(c2ccccc2)c2ccccc2C1(Cc1ccncc1)Cc1ccncc1 | -6.65% [at 42.5 µM] | 

SMILES | activation | Potency
O=C(Cl)c1cccc([N+](=O)[O-])c1 | 2.3% | 
CCN(CCCc1ccccc1)CCCc1ccccc1 | -7% [at 42.5 µM] | 
CCCN(CCC)C(=O)C(CCC(=O)O)NC(=O)c1ccccc1 (stereo not given) | 0.309% [at 42.5 µM] | 
CCCCCCCCCCCCOCCOS(=O)(=O)O | 0.318% | 
O=C(O[C@@H](C(=O)O)[C@@H](OC(=O)c1ccccc1)C(=O)O)c1ccccc1 | 5.68% | 
CCN(CC)CC1CCCCN1CC(=O)N1c2ccccc2C(=O)Nc2cccnc21 (stereo not given) | 0.341% [at 42.5 µM] | 
CCCNC(C)C(=O)Nc1c(C)csc1C(=O)OC (stereo not given) | 0.0326% [at 42.5 µM] | 
CCCCc1ccc2nc(NC(=O)OC)[nH]c2c1 |  | 3.76 µM (active)
CC(=O)N[C@@H](CC(C)C)C(=O)O | 1.63% [at 42.5 µM] | 
CCOC(=O)COc1ccc2c(c1)CC(NCC(O)c1cccc(Cl)c1)CC2 (stereo not given) | 4.16% | 
CC(Oc1c(Cl)cccc1Cl)C1=NCCN1 (stereo not given) | -11.9% [at 42.5 µM] | 
NNS(=O)(=O)c1ccc(Oc2ccc(S(=O)(=O)NN)cc2)cc1 | -3.38% | 
OCCN(CCO)CCN(CCO)CCO | -0.331% | 
CCCCCCCCCC/C=C/C#N | -0.0381% | 
CCCCCCCCCC#N | -3.45% | 
COc1nc(C)nc(NC(=O)NS(=O)(=O)c2ccccc2OCCCl)n1 | 0.581% | 
CCOc1ccc(OCC)c(Cl)c1 | 1.39% | 
Cc1ccc([N+](=O)[O-])cc1Cl | 1.34% | 
OCc1c2ccccc2cc2ccccc12 | -5.56% | 
Cc1ccc(C)c(N)c1 | 1.15% | 
